For orientation: AC50 means the midpoint of the concentration-response curve, whichever way the signal moves.

Results on 26 molecules are retold here after PubChem BioAssay AID1851 (National Center for Advancing Translational Sciences (NCATS), 2009).

The structures appear in SMILES notation. The whole screen tested about 16,000 compounds, of which about 5,100 (32%) were called active. Inconclusive results (about 25%) are left out. This is one part of the list. Unmarked numbers belong to inactive results. Calls come from the whole dose curve; as a rule, active = well fitted curve in the direction sought with a large enough effect; inconclusive = small, poorly fitted or top-dose-only effect, or effect the other way; inactive = no such curve, though single readings can be large or run the other way.
% is set by controls: 0 for no effect and ±100 for the full control effect.

The assay deals with Cytochrome P450 3A4 (Homo sapiens) (UniProt P08684). In words: Cytochrome panel assay with activity outcomes. The note with it: recombinant CYP, pro-luciferin dealkylation, luminescence, p450-cyp3a4; series mostly up to 57.1 µM.
Chain of Cytochrome P450 3A4 (Homo sapiens) (P08684 whole entry, looked up): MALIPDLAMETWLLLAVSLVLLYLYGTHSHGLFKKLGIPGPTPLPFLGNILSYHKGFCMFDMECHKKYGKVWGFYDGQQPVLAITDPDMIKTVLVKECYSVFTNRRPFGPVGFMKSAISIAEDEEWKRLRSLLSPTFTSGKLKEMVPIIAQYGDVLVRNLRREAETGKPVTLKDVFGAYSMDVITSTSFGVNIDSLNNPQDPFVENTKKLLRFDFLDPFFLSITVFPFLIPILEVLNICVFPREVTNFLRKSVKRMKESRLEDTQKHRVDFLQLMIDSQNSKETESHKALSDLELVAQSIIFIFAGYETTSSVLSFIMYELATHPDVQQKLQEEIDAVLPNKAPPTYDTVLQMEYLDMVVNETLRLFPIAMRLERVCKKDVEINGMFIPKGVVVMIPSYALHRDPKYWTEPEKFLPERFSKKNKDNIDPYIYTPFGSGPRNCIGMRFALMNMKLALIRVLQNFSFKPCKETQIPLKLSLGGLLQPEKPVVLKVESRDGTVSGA
In the case of `N#Cc1c(NC(=O)CCC(=O)O)ccc2ccccc12`, the activity, negative = inhibition is -1.16% [at 11.4 µM].
In the case of `O=S(=O)(O)c1cc(N=[N+]([O-])c2cc(S(=O)(=O)O)c3ccccc3c2)cc2ccccc12`, the activity, negative = inhibition was -21.4% [at 11.4 µM].
For `CCN(CC)c1nc2ccccc2[nH]1`, the AC50 entry was “inactive”.
Take `COc1ccc(N(CC(=O)O)N=O)cc1`: the activity, negative = inhibition was -6.51% [at 11.4 µM].
Same read-out and setting: the result for `CN(Cc1cc2ccccc2[nH]c1=O)S(C)(=O)=O` reads 5.8% [at 11.4 µM].
Turning to `Clc1ccc(-c2noc(CN3CCCCC3)n2)cc1`, the activity, negative = inhibition is -11.9% [at 11.4 µM].
In the case of `Nc1ccc2[nH]cc(CCC(=O)O)c2c1`, the activity, negative = inhibition is -1.6% [at 11.4 µM].
Still for that read-out and setting: the result for `Fc1ccc2c(c1)C1C=CCC1C(c1cc3c(cc1Br)OCO3)N2` (stereo unspecified) reads -4.14% [at 2.29 µM]; that for `CCON=C1C(C)(C)C(C)(C)C(C)(C)C1(C)C`, -9.31% [at 11.4 µM].
Regarding `O=C(/C=C\c1ccc2c(c1)OCO2)c1ccc(F)cc1`, the AC50 is 3.16 µM (active).
Same read-out and setting: the result for `Cc1noc(C)c1C(=O)N1CCC2(CC1)CN(c1ncccn1)C2` reads “inactive”; that for `CCCCN1C(=O)C(NC(=O)c2cccnc2)(C(F)(F)F)C2=C1CC(C)(C)CC2=O` (stereo unspecified), 7.94 µM (active).
For the molecule `O=C1[C@H]2[C@H]3[C@H](O)[C@H](O)C/C(=N/OC[C@@H](O)COCc4ccco4)[C@@H]3CC[C@@H]2C(=O)N1C[C@@H]1CCCO1`, the activity, negative = inhibition is -23.9% [at 11.4 µM].
As to `O=S(=O)(O)c1ccc2cc(N=Nc3cc(S(=O)(=O)O)c4cccnc4c3O)ccc2c1`, the activity, negative = inhibition is -6.99% [at 11.4 µM].
As to `CCOc1ccc(-n2c(N)c(C(=O)NCc3cccnc3)sc2=S)cc1`, the AC50 is 2 µM (active).
As to `CO[C@@H]1COC(=O)CC=C[C@@H](C)[C@@H]2C=C[C@@H](O)[C@@H](COC(=O)C/C=C\[C@H]1C)O2`, the activity, negative = inhibition is -26.7% [at 11.4 µM].
For the molecule `NC(=O)c1ccc[n+](CC(=O)OCCC23CC4CC(CC(C4)C2)C3)c1`, the activity, negative = inhibition was -1.21% [at 2.29 µM].
For the molecule `CC(C)n1c(N2CCN(C(=O)Nc3ccccc3)CC2)nc2ccccc21`, the AC50 entry is “inactive”.
For the molecule `Cc1cccn2c(=O)c(C=NCc3ccco3)c(Nc3ccc(SC(F)F)cc3)nc12`, the AC50 result was “inactive”.
Regarding `CCCCC(=O)Nc1ccc(C(=O)NNC(=O)CCc2ccccc2)cc1`, the AC50 entry was “inactive”.
Consider `CO[C@@H]1COC(=O)CCC[C@@H](C)[C@H](OC)COC(=O)[C@H](Cc2ccccc2)NC(=O)C/C=C\[C@H]1C`, for which the AC50 was 3.98 µM (active).
Turning to `O=S(=O)(c1ccccc1)N1CCC2(CCCN(C(c3ccccc3)c3ccccc3)C2)CC1`, the AC50 is 2 µM (active).
As for `O=C(c1ccncc1)N1CCC2(CCCN(Cc3ccncc3)C2)CC1`, the half-maximal activity concentration (AC50) was 5.01 µM (active).
For the molecule `O=C(c1cccc(F)c1)N1CCC[C@@]2(CCN(c3ccccc3)C2)C1`, the half-maximal activity concentration (AC50) is 6.31 µM (active).
Same read-out and setting: the result for `CCN1CCC[C@H]1CNC(=O)c1c(OC)ccc(Br)c1OC` reads “inactive”.
Turning to `CC1=NN(c2ccc(S(=O)(=O)O)cc2)C(=O)/C1=C\c1ccc(Cl)cc1`, the activity, negative = inhibition is 2.74% [at 11.4 µM].
